# The list is not random: actives were taken first. Their share in the collection is about 8%.
# FMDV inh = High Throughput Screening for Foot and Mouth Disease Virus Antivirals; Potency, µM (series often up to 57.9 µM), without a hit: at the top dose activity change, negative = inhibition, hits mostly inhibitors; FMDV antiviral cell-based qHTS; AID 1159524, 2015; actives 1.2% (n = 410,000); calls by dose curve; tested in HEK293T cells; note: read-out not given here; potency is the fitted concentration of half-maximal effect; % is set by controls: 0 for no effect and ±100 for the full control effect; nearly all actives have a fitted effect of over 45% in size
# Marburg entry inh = qHTS for inhibitors of binding or entry into cells for Marburg Virus. actives 1.8% (n = 300,000). Marburg virus pseudotyped entry inhibition, cell reporter. Potency, µM (series often up to 37.8 µM), for inactives: at the top dose activity change, negative = inhibition, actives largely listed as inhibitors. AID 540276, 2011; calls by dose curve; tested in HEK293 cells; note: potency is the fitted concentration of half-maximal effect; % is set by controls: 0 for no effect and ±100 for the full control effect
# SARS PLP yeast = qHTS of Yeast-based Assay for SARS-CoV PLP; AID 485353, 2010; actives 0.19% (n = 330,000); Potency, µM (series often up to 32.9 µM), for inactives: top-dose activity, positive = growth rescue, hits mostly activators; S. cerevisiae expressing SARS-CoV PLpro, growth rescue; calls by dose curve; note: potency is the fitted concentration of half-maximal effect; 0% is about no effect; nearly all actives have a fitted effect of over 55% in size
# HCMV inh = qHTS Assay for inhibitors of the human cytomegalovirus (HCMV); actives 4.5% (n = 410,000); activity change, negative = inhibition, % at 57.5 µM; HFF cells, HCMV-luciferase reporter, 72 h; stronger effect = lower value; in the data active = activity change below about -60%; inconclusive = no clear call, values can overlap the other calls; inactive = above about -39%; note: % is set by controls: 0 for no effect and ±100 for the full control effect
#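 Two compound doses tested in HFFs infected with HCMV-luciferase, MOI 1 PFU/cell, 72 h at 37C. Lysate luminescence read with OneGlo; data normalized against buffer-only and 10uM Salinomycin inhibitor controls.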
# Lassa entry inh = qHTS for Inhibitors of binding or entry into cells for Lassa Virus; Potency, µM (series often up to 37.9 µM), inactives show at the highest dose activity change, negative = inhibition, actives largely listed as inhibitors; actives 1.2% (n = 300,000); AID 540256, 2011; Lassa virus pseudotype entry inhibition, cell reporter; calls by dose curve; tested in HEK293 cells; note: potency is the fitted concentration of half-maximal effect; % is set by controls: 0 for no effect and ±100 for the full control effect; nearly all actives have a fitted effect of over 50% in size
# HCV inh = qHTS Assay for Inhibitors of Hepatitis C Virus (HCV); Huh7.5.1 HCVcc-Cre infection, luciferase reporter, 44 h; Potency, µM (series often up to 41.8 µM), without a hit: top-dose activity change, negative = inhibition, most hits filed as inhibitors; actives 3.4% (n = 340,000); AID 651820, 2012; active = well fitted inhibition curve with a large enough effect; inconclusive = small, poorly fitted or top-dose-only effect, or another doubt; inactive = no such curve, though single readings can be large or run the other way; note: potency is the fitted concentration of half-maximal effect; % is set by controls: 0 for no effect and ±100 for the full control effect
#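 Compounds are dispensed onto cells plated 4 h earlier at 1,000 per well, with HCVcc-Cre virus (about 0.5 moi) added next. Following 44 h of culture, luminescent signal is measured for 15 sec after 15 min with substrate at room temperature.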
# Numbers without * were called inactive; ? = inconclusive; / = no result given; + = active, no number; ! = not active in a repeat; [ ] = another dose, or the depositor's remark.
SMILES,FMDV inh,Marburg entry inh,SARS PLP yeast,HCMV inh,Lassa entry inh,HCV inh
C=CCC[C@H](Cc1ccc(F)cc1)C(=O)OC[C@@H](NC(=O)[C@@H](CC=C)CC(=O)N[C@@H](CO)Cc1ccccc1)C(C)(C)C,-1%,/,-3%,61,/,22µM*
CCn1c(CN2CCCCC2)nc2cc(NC(=O)COc3ccc([N+](=O)[O-])cc3)ccc21,?,-19%[46.1 µM],/,-23,0%[46.1 µM],/
Cc1cc(F)ccc1NC(=O)CS(=O)(=O)c1cccc2nsnc12,-19%,/,/,-9,0%[46.1 µM],/
COc1ccc(OC)c(NC(=O)Cc2c(C)n(C(=O)c3ccc(Cl)cc3)c3ccc(OC)cc23)c1,?,-22%[46.1 µM],/,-71*,?,/
Clc1cccc(Cc2c(-c3ccco3)nc3ccc(Br)cn23)c1,25µM*,/,/,25,/,/
COc1ccc(OC)c(CC2C(=O)Nc3ccc(Br)cc32)c1 (stereo not given),13µM*,?,/,-90*,?,/
CCC(NC(=O)c1cc(COc2ccc(F)cc2Cl)on1)c1ccncc1 (stereo not given),-15%,/,-4%,?,/,4µM*
C=CCc1ccc(OCCCCN2CC(C)CC(C)C2)c(OC)c1 (stereo not given),-23%,7.1µM*,-1%,-28,?,-14%
CN1OC[C@@H]2CN[C@H](c3ccc(-c4ccc(C#N)cc4)cc3)C[C@@H]21,25%,/,/,57,/,/
CCN(c1ccccc1)S(=O)(=O)c1ccc(Cl)c(NC(=O)CN(C)Cc2cccc(F)c2)c1,-20%,?,/,?,?,8.9µM*
CC1(C)CC(/C=C/c2ccccc2)=Nc2ccccc2N1,0%,/,-3%,-78*,/,-19%
CN(C(=O)CN1CCN(c2cc(-c3ccc(-c4ccccc4)cc3)ncn2)CC1)c1ccccc1,22µM*,/,/,-67*,/,/
COc1ccc(OC)c(NC(=O)CCc2nc(-c3ccc(C)cc3)no2)c1,-20%,1%[46.1 µM],/,-32,-1%[46.1 µM],/
Cc1cccc(OCCn2c(SCC(N)=O)nc3ccccc32)c1,-15%,/,/,14,12%[46.1 µM],/
Cc1nc(Sc2nnnn2C)c2c3c(sc2n1)CCC3,?,?,3%,-103*,?,4%
O=C(N1CCN(c2cccc(Cl)c2)CC1)C1(c2cccs2)CCOCC1,35µM*,?,-29%,?,?,?
O=C(/C=C/Nc1ccc(F)cc1F)c1ccc(Br)cc1,13%,?,/,146,7.1µM*,17%
C[C@@H](CN1CCC[C@H]1CN1C(N)=NC[C@@H]1Cc1ccccc1)N1C[C@@H](Cc2ccccc2)N(CCc2ccc(Cl)c(Cl)c2)C1=N,-15%,/,0%,/,/,1%
CC1CCC(C(C)C)C(OCC(O)CN2CCCC(C)C2)C1 (stereo not given),?,?,0%,?,5.6µM*,?
Cc1cc(-c2ccccc2)c(C#N)c(N)n1,1%,?,/,82,3%,7.9µM*
COc1cc(CCCN2C(=O)C(=O)NC[C@@H]2Cc2ccc(O)cc2)cc(OC)c1OC,-2%,/,0%,27,/,11%
CSc1nc(-c2ccccc2)cc(C)c1C#N,-19%,10%[46.1 µM],0%,26,-20%,10µM*
O=C1C(=O)N(C(CCc2ccccc2)c2nnnn2Cc2ccccc2)c2ccccc21 (stereo not given),/,/,/,38,/,/
Cc1ccc(CN2C(=O)C(Cc3ccccc3)Nc3ncnc(N4CCOCC4)c32)cc1 (stereo not given),0%,/,/,-20,/,/
Cc1ccc(C(C)C)c(OCCCN2C(=O)NC(C)(C)C2=O)c1,-24%,?,8%,-8,12µM*,-12%
SMILES,FMDV inh,Marburg entry inh,SARS PLP yeast,HCMV inh,Lassa entry inh,HCV inh
COc1cc(C2NC(=O)c3ccccc3O2)cc(OC)c1OC (stereo not given),-10%,-6%,0%,8,-1%,-8%
O=C(Nc1ccccc1F)N1CC(=O)N2[C@H](CO)[C@@H](c3ccc(Br)cc3)[C@@H]2C1,/,/,/,1,/,/
Cn1c(CN2CCCC2)nc2cc(NC(=O)c3ccc(Cl)cc3)ccc21,0%,-28%,-4%,-73*,20%,?
COc1cccc2c1C(=O)c1c(O)c3c(c(O)c1C2=O)C[C@](O)(C(C)=O)C[C@H]3O[C@@H]1C[C@@H](N)[C@@H](O)[C@@H](C)O1,-4%,/,/,-100*,/,8.9µM*
CC(C)OC(=O)c1ccccc1C(=O)c1ccc(N)c([N+](=O)[O-])c1,1%,-6%[46.1 µM],0%,3,5%[46.1 µM],-8%
CCOC(=O)c1ccccc1NC(=O)Cn1c(-c2nonc2N)nc2ccccc21,0%,0.052µM*,4%,-74*,?,?
COC(=O)C(NC(=O)CCc1c(C)nc2c(-c3ccccc3)c(C)nn2c1C)C(C)C (stereo not given),-19%,3%[46.1 µM],/,0,21%[46.1 µM],/
Oc1ccc(Nc2ccnc3cc(Cl)ccc23)cc1,24%,?,1%,-12,-12%[46.1 µM],-2%
Cc1ccc(C(NC(=O)N2CCOCC2)C(Cl)Cl)cc1F (stereo not given),-11%,15%,12%,-14,-2%,14%
COc1cc(OC)cc(C(=O)NCC2Cc3cccc(-c4nc(C)cnc4C)c3O2)c1 (stereo not given),-12%,/,/,/,/,/
COc1ccc(CN2C(=O)C(n3cccc3)c3ccccc32)cc1 (stereo not given),/,/,/,3,/,/
CC(C(=O)Nc1ccc(OCc2ccccc2)cc1)N1CCCC1 (stereo not given),15%,?,-1%,-35,24%[46.1 µM],?
Cc1cccc(/C=N/NC(=O)c2c(-c3ccccc3)noc2C)c1O,-26%,?,?,-113*,-22%[46.1 µM],?
CCOc1ccc(C(c2c(O)cc(C)n(Cc3ccco3)c2=O)N2CCCCC2)cc1 (stereo not given),-6%,/,/,7,?,/
COC(=O)CC=C[C@@H](C)[C@H](NC(=O)OCC(Cl)(Cl)Cl)c1cccc(OC)c1,/,-8%[14.2 µM],/,/,/,/
O=C(CN1C(=O)CCc2cc(S(=O)(=O)N3CCOCC3)ccc21)NCc1ccccc1Cl,-1%,/,/,32,5%[46.1 µM],/
Cc1cccc(CNc2nc3cnc(-c4cccc(F)c4)cc3n2C)c1,/,/,/,17,/,/
CCOC(=O)CNC(=O)c1cc(-c2ccccn2)nc2c(C)c(Cl)ccc12,-16%,5µM*,-1%,?,-16%,-10%
Cc1cc(C)cc(NC(=O)C2CCCN(c3nc(C)cc(C)n3)C2)c1 (stereo not given),-21%,-6%,1%,34,36%[14.3 µM],/
Cc1cc2nc(Sc3c([N+](=O)[O-])nc(C)n3Cc3ccccc3)[nH]c2cc1C,32µM*,?,9%,12,1%,-12%
O=C(Nc1ccc(Cl)cc1)c1ccc(CN2CCc3ccccc3C2)cc1,-4%,/,-5%,-19,/,1.6µM*
COc1ccc(C2CC(c3ccc(Cl)cc3)=NN2c2ccc(S(N)(=O)=O)cc2)cc1 (stereo not given),0%,/,9%,13,/,?
COCC(=O)NC1CC2CCC(C1)N2C(=S)Nc1ccccc1C(=O)OC (stereo not given),-11%,-2%[46.1 µM],-2%,-83*,-25%,3%

# Assay outcomes as filed in PubChem.
